# From PubChem BioAssay (EPA / NIEHS)
# Values joined by “and” are separate entries in the source; they are usually repeats but may differ in a detail not shown here. Equal values may be shown once. Active and inactive are the calls of the source. Rule for the calls: active = hit-call score of the fitted dose curve at least 0.9, where 1 is the maximum; inactive = score below 0.9.
# Read-out: Intercellular Adhesion Molecule 1 (ICAM1), ICAM1 (gene 3383)
# Assay: BSK_KF3CT_ICAM1: BioMAP Diversity Plus: KF3CT Assay for Intercellular Adhesion Molecule 1 (ICAM1) Biomarker Activity (AID 2283067)
# Details: primary human keratinocytes with fibroblasts; actives raise or lower the signal
# Description: BSK_KF3CT is a cell-based, multiplexed-readout assay that uses keratinocytes and foreskin fibroblasts, a human skin primary cell co-culture, with measurements taken at 24 hours after chemical dosing in a 96-well plate.BSK_KF3CT_ICAM1 is an assay component measured in the BSK_KF3CT assay. It measures ICAM-1 antibody related to regulation of gene expression using ELISA technology.Data from the assay component BSK_KF3CT_ICAM1 was analyzed into 1 assay endpoint. This assay endpoint, BSK_KF3CT_ICAM1, was analyzed with bidirectional fitting relative to DMSO as the negative control and baseline of activity. Using a type of binding reporter, gain or loss-of-signal activity can be used to understand changes in the signaling as they relate to the gene ICAM1. Furthermore, this assay endpoint can be referred to as a primary readout, because this assay has produced multiple assay endpoints where this one serves a signaling function. To generalize the intended target to other relatable targets, this assay endpoint is annotated to the cell adhesion molecules intended target family, where the subfamily is Immunoglobulin CAM.
# The levels of cell surface (or secreted, indicated by the prefix "s") biomarker endpoints were measured by ELISA. Overt cytotoxicity to cells in confluent adherent cultures (all systems other than the BT system) was assessed by measuring total protein levels using sulforhodamine B (SRB) staining in parallel cultures at the time of biomarker measurements, indicated as SRB endpoints. For proliferation assays for adherent cell types, individual cell types are cultured at sub-confluence and relative cell numbers quantified by SRB staining at time points optimized for each system (48 h: 3C and CASM3C systems; 72 h: BT and HDF3CGF systems; 96 h: SAg system). SRB was performed by staining cells with 0.1% SRB after fixation with 10% TCA and reading wells at 560 nm.Viability and proliferation of PBMC (T cells) was quantified by Alamar Blue reduction for the SAg and BT systems. For PBMC viability (referred to as PBMC Cytotoxicity within the assay endpoint names), cells were plated (75,000/well in a 96-well plate) and then chemical samples added for 1 h before addition of activators, SEB and TSST-1 (20 ng/mL final concentration each). Cells were incubated for 90 h. Then, Alamar Blue (20 uL/well) (Invitrogen, Cat DAL1100) was added for 6 h, and the plates were read with a fluorescence microplate reader at 546/580 nm (excitation/emission). For PBMC proliferation, cells were plated and activated as above but incubated for only 16 h prior to addition of Alamar Blue. Plates were read after 6 h.
Structure (SMILES),outcome,AC50
O=NN(c1ccccc1)c1ccccc1,inactive,
ClC(Cl)=C(c1ccc(Cl)cc1)c1ccc(Cl)cc1,,20 µM (active)
Clc1ccc(Cl)cc1,inactive,
O=S(=O)(O)C(F)(F)C(F)(F)C(F)(F)C(F)(F)F,inactive,
Cc1cccc(C)c1N,inactive,
O=C(N[C@H]1CN2CCC1CC2)c1cc2ccoc2cn1,inactive,
CC1=C2C[C@H]3[C@@H](CC=C4C[C@@H](O)CC[C@@]43C)[C@@H]2CC[C@]12O[C@@H]1C[C@H](C)CN[C@H]1[C@H]2C,inactive,
Nc1ccc(-c2ccc(N)cc2)cc1,inactive,
CC(c1ccc(O)cc1)(c1ccc(O)cc1)c1ccc(O)cc1,,20 µM (active)
CCOP(=S)(OCC)SCSC(C)(C)C,inactive,
CCOCCOC(C)=O,inactive,
Oc1ccc(C(c2ccc(O)cc2)(C(F)(F)F)C(F)(F)F)cc1,,37.7 µM (active)
C=CC(N)=O,inactive,
O=C(O)C(F)(F)C(F)(F)C(F)(F)C(F)(F)C(F)(F)C(F)(F)C(F)(F)C(F)(F)C(F)(F)F,,36.7 µM (active) and 45.8 µM (active) and 54.9 µM (active)
ClC1=C(Cl)[C@]2(Cl)[C@@H]3[C@@H](Cl)[C@H]4O[C@H]4[C@@H]3C1(Cl)C2(Cl)Cl,inactive,
CCCCCCCCCc1ccc(O)cc1,,15.1 µM (active)
ClC1=C(Cl)[C@]2(Cl)[C@@H]3[C@H]4C[C@H]([C@@H]5O[C@H]45)[C@@H]3[C@@]1(Cl)C2(Cl)Cl,inactive,
CCSC(=O)N(CC)C1CCCCC1,inactive,
CCNc1nc(NC(C)C)nc(SC)n1,inactive,
O=C(NC(=O)c1c(F)cccc1F)Nc1cc(Cl)c(OC(F)(F)C(F)F)c(Cl)c1,inactive,

Structure (SMILES),outcome,AC50
Cc1cc(-c2ccc(N)c(C)c2)ccc1N,inactive,
CCOC(=O)C(O)(c1ccc(Cl)cc1)c1ccc(Cl)cc1,inactive,
CC#Cc1cc(C)nc(Nc2ccccc2)n1,inactive,
CO/C=C(/C(=O)OC)c1ccccc1COc1cccc(C(F)(F)F)n1,inactive,
Sc1ccccc1,inactive,
CCC(C)c1cc([N+](=O)[O-])cc([N+](=O)[O-])c1O (stereo not given),inactive,
CN(C)c1nc(=O)n(C2CCCCC2)c(=O)n1C,inactive,
CC(C)C(=O)OCC(C)(C)C(OC(=O)C(C)C)C(C)C (stereo not given),inactive,
Cc1ccc(O)c(C)c1,inactive,
Cc1ccccc1CO[C@@H]1C[C@@]2(C(C)C)CC[C@]1(C)O2,inactive,
Cc1ccccc1[N+](=O)[O-],inactive,
COS(=O)(=O)OC,inactive,
CCC(=O)O[C@H]1CC[C@H]2[C@@H]3CCC4=CC(=O)CC[C@]4(C)[C@H]3CC[C@]12C,,37.5 µM (active)
CCCCCCCCCC[N+](C)(C)CCCCCCCCCC,,10.7 µM (active)
Cc1ccccc1O,inactive,
O=C(O)C(F)(F)C(F)(F)C(F)(F)C(F)(F)C(F)(F)F,inactive,
CN(C)CCO,inactive,
CCC(C)(CC)c1cc(NC(=O)c2c(OC)cccc2OC)on1,inactive,
O=S(=O)(O)C(F)(F)C(F)(F)C(F)(F)C(F)(F)C(F)(F)C(F)(F)F,inactive,
C1CC2OC2CC1C1CO1 (stereo not given),inactive,
